Read-outs that look alike come from different tables or passages of the source.
Legend:
Conditions in all cases: n = 1
[1] = system: ACVR2B
[2] = system: ACVRL1
[3] = system: T1, ADCK3
T1 construct: gene CABC1

[4] = system: ADCK4
[5] = system: AKT1
[6] = system: AKT2
[7] = system: AKT3
[8] = system: ALK
[9] = system: T2, AMPK-alpha1
T2 construct: gene PRKAA1

[10] = system: T3, AMPK-alpha2
T3 construct: gene PRKAA2

[11] = concentration: 1 μM, replicates: in singlicate
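Note: KINOMEscan kinase panel screen.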

| Structure (SMILES) | %Inh [1, 11] [%] | %Inh [2, 11] [%] | %Inh [3, 11] [%] | %Inh [4, 11] [%] | %Inh [5, 11] [%] | %Inh [6, 11] [%] | %Inh [7, 11] [%] | %Inh [8, 11] [%] | %Inh [9, 11] [%] | %Inh [10, 11] [%] | %Inh ([1]; 1 µM) [%] | %Inh ([2]; 1 µM) [%] | %Inh ([3]; 1 µM) [%] | %Inh ([4]; 1 µM) [%] | %Inh ([5]; 1 µM) [%] | %Inh ([6]; 1 µM) [%] | %Inh ([7]; 1 µM) [%] | %Inh ([8]; 1 µM) [%] | %Inh ([9]; 1 µM) [%] | %Inh ([10]; 1 µM) [%] |
| --- | --- | --- | --- | --- | --- | --- | --- | --- | --- | --- | --- | --- | --- | --- | --- | --- | --- | --- | --- | --- |
| Cn1ccc2ncnc(Oc3ccc(Nc4nc5ccccc5[nH]4)cc3)c21 | 0 | 0 | 0 | 0 | 0 | 16 | 0 | 0 | 7 | 0 | – | – | – | – | – | – | – | – | – | – |
| CC(C)(C)c1ccc(C(=O)Nc2cn3cc(-c4cccnc4)ccc3n2)cc1 | 0 | 0 | 19 | 0 | 0 | 0 | 4 | 0 | 43 | 0 | – | – | – | – | – | – | – | – | – | – |
| O=C(Nc1n[nH]c2cc(-c3cccc(F)c3F)ccc12)C1CC1 [SB-733894] | 18 | 29 | 6 | 0 | 0 | 0 | 1 | 0 | 0 | 0 | – | – | – | – | – | – | – | – | – | – |
| Cc1cccc(-c2nc(Nc3ccncc3)c3ccccc3n2)n1 [GW855857] | 36 | 65 | 27 | 0 | 20 | 0 | 0 | 0 | 0 | 12 | – | – | – | – | – | – | – | – | – | – |
| Cn1ccc2ncnc(Oc3cccc(C(=O)Nc4ccccc4)c3)c21 | 1 | 0 | 6 | 17 | 0 | 0 | 10 | 0 | 0 | 0 | – | – | – | – | – | – | – | – | – | – |
| COc1cc2nccc(Nc3ccc(NC(=O)c4ccc(C)cc4)c(O)c3)c2cc1OC.Cl [GW440132] | 0 | 0 | 10 | 41 | 0 | 1 | 0 | 6 | 0 | 0 | – | – | – | – | – | – | – | – | – | – |
| Cc1cc(-c2ccc3c(c2)CC[C@@H](N[C@@H](C)c2ccccc2)C3)cnc1N.Cl [GW412617] | 0 | 37 | 41 | 1 | 0 | 27 | 14 | 52 | 2 | 20 | – | – | – | – | – | – | – | – | – | – |
| Nc1ncnc2[nH]c(-c3ccccc3)nc12 [AH5015] | 0 | 0 | 25 | 12 | 0 | 9 | 0 | 33 | 2 | 17 | – | – | – | – | – | – | – | – | – | – |
| Cc1ccc(NC(=O)Nc2cccc(C(F)(F)F)c2)cc1 [GSK955403] | – | – | – | – | – | – | – | – | – | – | 0 | 0 | 5 | 0 | 12 | 3 | 0 | 0 | 0 | 0 |
| COc1ccc(CNC(=O)NC2CCN(c3ccnc(Nc4cc(OC)c(OC)c(OC)c4)n3)C2)cc1 (stereo not drawn) [GSK1379748] | 0 | 0 | 24 | 76 | 0 | 0 | 0 | 27 | 10 | 0 | – | – | – | – | – | – | – | – | – | – |
| O=C(Nc1ccccc1)Nc1cccc(Oc2ccc3nccn3n2)c1 | 6 | 0 | 5 | 18 | 32 | 0 | 20 | 17 | 11 | 0 | – | – | – | – | – | – | – | – | – | – |
| COc1ccc(Nc2nccc(-c3cccc(NC(=O)c4cc5cc(F)ccc5[nH]4)c3)n2)cc1 [GSK1229782] | 19 | 0 | 8 | 61 | 0 | 18 | 31 | 29 | 34 | 18 | – | – | – | – | – | – | – | – | – | – |
| CS(=O)(=O)c1ccc(-c2c(-c3ncn[nH]3)sc(N3CCOCC3)c2C#N)cc1 | 0 | 8 | 3 | 0 | 1 | 15 | 0 | 9 | 22 | 8 | – | – | – | – | – | – | – | – | – | – |
| COc1ccccc1CNC(=O)c1cc(C(=O)c2ccccc2C)c[nH]1 [GSK364507] | 0 | 0 | 13 | 34 | 0 | 17 | 0 | 21 | 0 | 0 | – | – | – | – | – | – | – | – | – | – |
| Cc1cc(NCC(c2ccccc2)c2ccccc2)nc(NCc2ccc(C(F)(F)F)cc2)n1 [GW497681] | 0 | 0 | 10 | 86 | 0 | 0 | 0 | 3 | 0 | 0 | – | – | – | – | – | – | – | – | – | – |
| CN(C)CCN(C)C(=O)c1cc(-c2ccncc2)c(-c2ccc(Cl)c(O)c2)o1.Cl.Cl [SB-710397] | 9 | 0 | 11 | 45 | 0 | 0 | 0 | 29 | 0 | 0 | – | – | – | – | – | – | – | – | – | – |
| Clc1cc(Cl)cc(Nc2ccnc(Nc3cc(Cl)cc(Cl)c3)n2)c1 [GSK175726] | 39 | 43 | 31 | 3 | 0 | 0 | 0 | 18 | 18 | 0 | – | – | – | – | – | – | – | – | – | – |
| Cc1c(O)cccc1Nc1ccnc2ccc(C(F)(F)F)cc12.Cl [GW466413] | 85 | 43 | 0 | 81 | 0 | 0 | 1 | 25 | 12 | 16 | – | – | – | – | – | – | – | – | – | – |

From PMC5540273 (PLoS ONE, 2017)
